Assay results from PubChem BioAssay.
Unmarked numbers belong to inactive results. Calls of active or inactive are those of the source. Rule as the data show it: active = inhibition above about 28%; inactive = the rest.

Experiment: StAR promoter reporter inhibitors, counter-screen for LRH-1 inverse agonist project, cell-based, luminescence, high throughput (AID 651611)
Settings: StAR promoter luciferase reporter counterscreen, at 3.6 µM, stronger effect = higher value
Work on `Cc1ccccc1N=C1NC(=O)/C(=C/c2cccnc2)S1` yielded an inhibition of 13.1%. `Cc1cccc(NC(=O)COC(=O)c2cccs2)c1C` gave an inhibition of 0.76%. In the case of `COc1ccc(-c2cc(NC=O)c3ncc(-c4ccc(C(C)=O)cc4)n3c2)cn1`, the inhibition is reported as 41.6% (active). With `CCCC(=O)Nc1sc2c(c1C(=O)Nc1ccccn1)CCCC2` the inhibition was -1.01%. Work on `O=C(CSc1ncnc2c1cnn2Cc1ccccc1)Nc1ccc2c(c1)OCCO2` yielded an inhibition of 2.88%. With `NS(=O)(=O)c1ccc(O)c(NC(=O)c2ccc([N+](=O)[O-])o2)c1` the inhibition was 13.8%. With `Cc1nc2ccccc2n1/N=C/c1ccc([N+](=O)[O-])s1` the inhibition was 20.9%. `CCOc1ccc(NC(=O)COC(=O)c2cc([N+](=O)[O-])ccc2N2CCOCC2)cc1` gave an inhibition of 6.26%. In the case of `CN1CC(=O)N(CC(=O)Nc2ccc(N3CCOCC3)cc2)C1=O`, the inhibition is reported as 18.7%. For `COc1ccc(OCCNC(=O)C2(C)CCN2Cc2ccc3ccccc3c2)cc1` (stereo not given), the inhibition was 13.6%. With `COc1ccc(-c2nnc(NC(=O)c3ccc([N+](=O)[O-])o3)o2)c(OC)c1` the inhibition was 15.5%. Compound `Cc1cc(O)c(/C=N/Nc2cccc(Cl)c2)c(=O)o1` has an inhibition of -0.11%. For `CNC(=O)c1cccc(NC(=O)c2cc(-c3ccccc3)nc3c2cnn3C(C)C)c1`, the inhibition was 29.4% (active). `CCOCC(=O)Nc1cccc(C(=O)OCC)c1` showed an inhibition of -6.06%. `O=C(CSc1cc(Cl)ccc1Cl)Nc1ccc(N2CCOCC2)cc1` gave an inhibition of 1.91%. For `CCOc1ccc(CCNC(=O)COC(=O)c2nc3nc(C)cc(C)n3n2)cc1OCC`, the inhibition was 9.65%. With `Cc1ccccc1C(=O)O/N=C/c1c(N2CCOCC2)n(C)c2ccccc12` the inhibition was 76.4% (active). Work on `NC(=S)N/N=C/c1ccc([N+](=O)[O-])cc1` yielded an inhibition of 6.27%. Compound `CC(=O)Nc1ccc(NC(=O)CSc2nnc(-c3cc4ccccc4o3)n2C)cc1` has an inhibition of -0.36%. `O=C(CSC1=NCCS1)N1CCN(c2ccc(Cl)cc2)CC1` gave an inhibition of 8.14%. Work on `COC(=O)c1ccc(NC(=O)CN2CCN(c3ccc(Cl)cc3)CC2)cc1` yielded an inhibition of -0.66%. For `CCOC(=O)c1ccc(Nc2nc(-c3cccnc3)nc3ccccc23)cc1`, the inhibition was 44.5% (active). In the case of `Cc1ccc(OCCC(=O)OCC(=O)Nc2ccc(N3CCOCC3)cc2)cc1`, the inhibition is reported as 16.6%. `COc1ccc2sc(-c3ccc(N(C)C)cc3)c(C#CCCO)c2c1` gave an inhibition of 3.58%. Compound `COc1ccccc1NC(=O)CN1CCN(CC(=O)Nc2ccc3c(c2)OCO3)CC1` has an inhibition of 7.22%. In the case of `COc1ccc(CCNC(=O)CSc2nn3c(=O)c(C)nnc3s2)cc1OC`, the inhibition is reported as 8.26%. In the case of `O=C(Nc1ccc(NC(=O)c2ccc([N+](=O)[O-])o2)cc1Cl)c1ccco1`, the inhibition is reported as 19.6%. Work on `O=C(NCc1cccnc1)c1cccn2c(=O)c3sccc3nc12` yielded an inhibition of 17.9%. Work on `O=C(COC(=O)c1ccc(Br)o1)Nc1ccc2c(c1)OCCO2` yielded an inhibition of 22%. For `COc1ccc(C2=NS(=O)(=O)N(C)C(C(=O)N3CCc4ccccc4C3)=C2)cc1OC`, the inhibition was 5.52%. `Cc1ccc(NC(=O)COC(=O)C(NS(=O)(=O)c2ccc(Cl)cc2)C(C)O)cc1C` (stereo not given) showed an inhibition of 2.25%. With `COc1ccc(NC(=O)/C(Cl)=C(/Cl)S(=O)Cc2ccc(Cl)cc2)cn1` (stereo not given) the inhibition was 58% (active). `Cc1cc(OCC(=O)NCc2cccnc2)c2c(C)c(C)c(=O)oc2c1` gave an inhibition of 9.8%. For `O=C(NC1CCC(CC2CCC(NC(=O)C(Cl)Cl)CC2)CC1)C(Cl)Cl` (stereo not given), the inhibition was 6.07%. In the case of `Cc1ccc(NC(=O)[C@H](Cc2c[nH]c3ccccc23)NC(=O)[C@@H]2Cc3ccccc3CN2)c(C)c1`, the inhibition is reported as 78.4% (active). In the case of `Cc1cccnc1NC(=O)c1ccc([N+](=O)[O-])o1`, the inhibition is reported as 12.3%. `COc1ccc(Nc2nc(NCCN3CCOCC3)nc(Nc3ccc(OC)cc3)n2)cc1` gave an inhibition of -1.42%. For `OCC1OC(n2cnc3c(/C=C(\O)c4ccccc4)ncnc32)C(O)C1O` (stereo not given), the inhibition was -32.8%. With `COc1ccccc1-c1cc(NC(C)=O)c2ncc(-c3ccc(S(C)(=O)=O)cc3)n2c1` the inhibition was 23.8%. `N#Cc1cc([N+](=O)[O-])ccc1NC(=O)COC(=O)C1CCC(=O)N1` (stereo not given) showed an inhibition of 15.6%.
